Assay results taken from PubChem BioAssay AID1159580 (chemical genetic matrix, 2015).
Among all 5,500 compounds or so, about 2,000 (36%) were called active. Another 18% or so got no clear call; they are omitted. No stated cut-off is given here; in the data, active means normalized growth mostly below about 0.91 (no sharp cut-off); inconclusive means no clear call, values can overlap the other calls; inactive means mostly above about 0.92. Some of the results follow.

Assay: chemical genetic growth profiling, strain panel (AID 1159580);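 further: tested at 20 µM; growth read once vehicle control cultures reached saturation at 30 °C; 1 = growth at the plate median or of vehicle wells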
Settings: growth OD

Measured: normalized growth

CC(C)CCCC(C)C1CC[C@@]2(C)C3=C(CC[C@]12C)[C@@]1(C)CC[C@H](O)C(C)(C)C1CC3 (stereo partly specified)
inactive: S. cerevisiae deletion strains, locus YAL013W, strain DEP1, stronger effect = lower value 1.01 | S. cerevisiae deletion strains, locus YBR021W, strain FUR4, stronger effect = lower value 0.959 | S. cerevisiae deletion strains, locus YBR229C, strain ROT2, stronger effect = lower value 1 | S. cerevisiae deletion strains, locus YCL029C, strain bik1, stronger effect = lower value 0.976 | S. cerevisiae deletion strains, locus YDL035C, strain GPR1, stronger effect = lower value 1 | S. cerevisiae deletion strains, locus YDL074C, strain BRE1, stronger effect = lower value 1.06 | S. cerevisiae deletion strains, locus YDL101C, strain DUN1, stronger effect = lower value 1.01 | S. cerevisiae deletion strains, locus YDL134C, strain PPH21, stronger effect = lower value 0.997 | S. cerevisiae deletion strains, locus YDL185W, strain tfp1, stronger effect = lower value 0.985 | S. cerevisiae deletion strains, locus YDL192W, strain arf1, stronger effect = lower value 0.983 | S. cerevisiae deletion strains, locus YDR101C, strain arx1, stronger effect = lower value 0.996 | S. cerevisiae deletion strains, locus YDR150W, strain NUM1, stronger effect = lower value 1 | S. cerevisiae deletion strains, locus YDR162C, strain NBP2, stronger effect = lower value 1.02 | S. cerevisiae deletion strains, locus YDR318W, strain mcm21, stronger effect = lower value 0.974 | S. cerevisiae deletion strains, locus YDR388W, stronger effect = lower value 0.981 | S. cerevisiae deletion strains, locus YDR502C, strain sam2, stronger effect = lower value 0.99 | S. cerevisiae deletion strains, locus YEL061C, strain CIN8, stronger effect = lower value 1.01 | S. cerevisiae deletion strains, locus YER110C, stronger effect = lower value 0.975 | S. cerevisiae deletion strains, locus YER155C, strain BEM2, stronger effect = lower value 1 | S. cerevisiae deletion strains, locus YER167W, strain BCK2, stronger effect = lower value 0.99 | S. cerevisiae deletion strains, locus YGL078C, strain dbp3, stronger effect = lower value 0.993 | S. cerevisiae deletion strains, locus YGL086W, strain mad1, stronger effect = lower value 0.986 | S. cerevisiae deletion strains, locus YGL248W, strain PDE1, stronger effect = lower value 0.995 | S. cerevisiae deletion strains, locus YGR078C, strain PAC10, stronger effect = lower value 1.04 | S. cerevisiae deletion strains, locus YGR135W, strain pre9, stronger effect = lower value 0.995 | S. cerevisiae deletion strains, locus YGR229C, strain SMI1, stronger effect = lower value 1.03 | S. cerevisiae deletion strains, locus YGR252W, strain gcn5, stronger effect = lower value 0.95 | S. cerevisiae deletion strains, locus YHR030C, strain SLT2, stronger effect = lower value 0.998 | S. cerevisiae deletion strains, locus YHR079C, strain IRE1 (second series), stronger effect = lower value 0.982 | S. cerevisiae deletion strains, locus YHR094C, strain hxt1, stronger effect = lower value 0.985 | S. cerevisiae deletion strains, locus YHR129C, strain ARP1, stronger effect = lower value 1 | S. cerevisiae deletion strains, locus YHR200W, strain rpn10, stronger effect = lower value 0.981 | S. cerevisiae deletion strains, locus YIL066C, strain RNR3, stronger effect = lower value 1.01 | S. cerevisiae deletion strains, locus YIL073C, strain SPO22, stronger effect = lower value 0.918 | S. cerevisiae deletion strains, locus YIL125W, strain kgd1, stronger effect = lower value 0.992 | S. cerevisiae deletion strains, locus YIR030C, strain dcg1, stronger effect = lower value 0.987 | S. cerevisiae deletion strains, locus YJL095W, strain BCK1, stronger effect = lower value 1.06 | S. cerevisiae deletion strains, locus YJL134W, strain LCB3, stronger effect = lower value 0.994 | S. cerevisiae deletion strains, locus YJL168C, strain set2, stronger effect = lower value 0.985 | S. cerevisiae deletion strains, locus YJL187C, strain SWE1 (second series), stronger effect = lower value 1 | S. cerevisiae deletion strains, locus YJR043C, strain POL32, stronger effect = lower value 0.987 | S. cerevisiae deletion strains, locus YJR075W, strain HOC1, stronger effect = lower value 1.03 | S. cerevisiae deletion strains, locus YKL009W, strain mrt4, stronger effect = lower value 0.939 | S. cerevisiae deletion strains, locus YKL068W, stronger effect = lower value 1 | S. cerevisiae deletion strains, locus YKL085W, strain MDH1 (second series), stronger effect = lower value 0.988 | S. cerevisiae deletion strains, locus YKL085W, strain MDH1, stronger effect = lower value 0.988 | S. cerevisiae deletion strains, locus YKL190W, strain CNB1, stronger effect = lower value 1 | S. cerevisiae deletion strains, locus YKR001C, strain vps1, stronger effect = lower value 0.984 | S. cerevisiae deletion strains, locus YLR039C, strain RIC1, stronger effect = lower value 0.985 | S. cerevisiae deletion strains, locus YLR058C, strain SHM2, stronger effect = lower value 1 | S. cerevisiae deletion strains, locus YLR102C, strain apc9, stronger effect = lower value 0.993 | S. cerevisiae deletion strains, locus YLR262C, strain YPT6, stronger effect = lower value 0.976 | S. cerevisiae deletion strains, locus YLR268W, strain sec22, stronger effect = lower value 0.996 | S. cerevisiae deletion strains, locus YLR330W, strain CHS5, stronger effect = lower value 1 | S. cerevisiae deletion strains, locus YLR342W, strain FKS1 (second series), stronger effect = lower value 0.96 | S. cerevisiae deletion strains, locus YLR371W, strain rom2, stronger effect = lower value 0.98 | S. cerevisiae deletion strains, locus YLR418C, strain cdc73, stronger effect = lower value 1.04 | S. cerevisiae deletion strains, locus YML016C, strain PPZ1, stronger effect = lower value 0.997 | S. cerevisiae deletion strains, locus YML032C, strain rad52, stronger effect = lower value 0.966 | S. cerevisiae deletion strains, locus YML124C, strain tub3, stronger effect = lower value 0.982 | S. cerevisiae deletion strains, locus YMR078C, strain ctf18, stronger effect = lower value 0.972 | S. cerevisiae deletion strains, locus YMR223W, strain ubp8, stronger effect = lower value 0.965 | S. cerevisiae deletion strains, locus YMR263W, strain SAP30, stronger effect = lower value 1.03 | S. cerevisiae deletion strains, locus YMR307W, strain GAS1, stronger effect = lower value 0.957 | S. cerevisiae deletion strains, locus YNL067W, strain RPL9B, stronger effect = lower value 1.04 | S. cerevisiae deletion strains, locus YNL128W, strain TEP1, stronger effect = lower value 1.04 | S. cerevisiae deletion strains, locus YNL153C, strain GIM3, stronger effect = lower value 1.02 | S. cerevisiae deletion strains, locus YNL233W, strain BNI4, stronger effect = lower value 1.01 | S. cerevisiae deletion strains, locus YNL250W, strain rad50, stronger effect = lower value 1.02 | S. cerevisiae deletion strains, locus YNL271C, strain bni1, stronger effect = lower value 0.988 | S. cerevisiae deletion strains, locus YNL298W, strain CLA4, stronger effect = lower value 0.967 | S. cerevisiae deletion strains, locus YNL307C, strain MCK1, stronger effect = lower value 0.959 | S. cerevisiae deletion strains, locus YNL322C, strain KRE1, stronger effect = lower value 1.01 | S. cerevisiae deletion strains, locus YNR052C, strain pop2, stronger effect = lower value 0.98 | S. cerevisiae deletion strains, locus YOL006C, strain TOP1, stronger effect = lower value 1.03 | S. cerevisiae deletion strains, locus YOL012C, strain htz1 0.94 | S. cerevisiae deletion strains, locus YOL147C, strain pex11, stronger effect = lower value 0.989 | S. cerevisiae deletion strains, locus YOR061W, strain CKA2, stronger effect = lower value 1.01 | S. cerevisiae deletion strains, locus YOR069W, strain VPS5, stronger effect = lower value 0.995 | S. cerevisiae deletion strains, locus YOR136W, strain idh2, stronger effect = lower value 0.979 | S. cerevisiae deletion strains, locus YOR144C, strain elg1, stronger effect = lower value 0.994 | S. cerevisiae deletion strains, locus YOR184W, strain ser1, stronger effect = lower value 0.932 | S. cerevisiae deletion strains, locus YOR316C, strain cot1, stronger effect = lower value 0.985 | S. cerevisiae deletion strains, locus YPL055C, strain LGE1, stronger effect = lower value 1.05 | S. cerevisiae deletion strains, locus YPL241C, strain CIN2, stronger effect = lower value 1 | S. cerevisiae deletion strains, locus YPR119W, strain clb2, stronger effect = lower value 0.999 | S. cerevisiae deletion strains, locus YPR141C, strain kar3, stronger effect = lower value 0.993 | S. cerevisiae deletion strains, locus YPR163C, strain tif3, stronger effect = lower value 0.981 | S. cerevisiae deletion strains, locus YPR167C, strain met16, stronger effect = lower value 0.994 | S. cerevisiae deletion strains, strain wtn01, stronger effect = lower value 0.985 | S. cerevisiae strains, strain wild type, stronger effect = lower value 0.957
